# Data as given in PubChem BioAssay AID504848 (National Center for Advancing Translational Sciences (NCATS), 2011).
# The campaign covered roughly 2,300 compounds. About 1,400 (61%) were called active. Roughly 29% stayed inconclusive and do not appear here. So high a share suggests a set chosen from earlier hits. Some of the results follow. Unmarked numbers belong to inactive results. The call rests on the fitted dose curve; in most records, active means well fitted inhibition curve with a large enough effect; inconclusive means small, poorly fitted or top-dose-only effect, or effect the other way; inactive means no such curve, though single readings can be large or run the other way.
# Experiment: Confirmation screen for delayed death inhibitors of the malarial parasite plastid, 96 hour incubation; further: nearly all actives have a fitted effect of over 60% in size
# Settings: P. falciparum luciferase growth in erythrocytes; series mostly up to 28.7 µM; activity change, negative = inhibition: at the top concentration
# How it was run: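 Two-generation (96 h, 37 C) exposure of P. falciparum carrying an integrated firefly luciferase reporter in erythrocytes, 0.1% parasitemia and 2% hematocrit final, Albumax-supplemented RPMI. Luminescence decrease measures growth inhibition.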
# On the % scale 0 is the no-effect control and ±100 the full control effect; potency means the concentration at half of the fitted maximal effect.
Structure (SMILES),Potency,"activity change, negative = inhibition [%]"
Cc1cccc(C)c1NC(=O)C(=O)c1cn(C)c2ccccc12,15.8 µM (active),
O=C(C1=C[C@@H](c2csc3ccccc23)C[C@@H](OCCCCO)O1)N1CCN(Cc2ccc3c(c2)OCO3)CC1,3.98 µM (active),
Cc1oc2c(c1C(=O)N1CCOCC1)C(=O)c1ccccc1C2=O,1.58 µM (active),
Cc1c(C(=O)N2CCC(n3nccc3NC(=O)C3CC3)CC2)[nH]c2ccc(Cl)cc12,14.1 µM (active),
Nc1nc(C2CC2)c(Sc2sc(N)nc2C2CC2)s1,,-23.1
CC(C)(C)OC(=O)NCCCCCNC(=O)c1[nH]cnc1C(=O)Nc1nccs1,7.08 µM (active),
O=C(NNc1ccnc2cc(Cl)ccc12)C1CCCCC1,0.282 µM (active),
Cc1ccc(-c2csc3nc[nH]c(=O)c23)cc1,,-26.9
Cn1c(=O)[nH]c(=O)c2c1nc(SCCN1CCCCC1)n2CCCc1ccccc1,5.01 µM (active),
Cc1ccc(C(=O)OCc2nnc(-c3ccc(Br)cc3)o2)cc1,,-5.53
COc1ccc(C(C)=O)cc1CSc1nc2ccccc2c(=O)n1-c1ccccc1C,7.94 µM (active),
Cc1c(OC(C)C(=O)NCc2cccnc2)ccc2c3c(c(=O)oc12)CCCC3 (stereo not drawn),1.26 µM (active),
CC(=O)c1ccc(N/N=C(/C(N)=O)C2=NC(C)(C)Cc3ccccc32)cc1,6.31 µM (active),
CC(C)c1ccc2[nH]c(O)c(N=NC(=O)c3ccc(CSc4nncn4C)cc3)c2c1,2.24 µM (active),
CC1CCN(C(=O)C2CCCN(c3ncnc4c3nc3n4CCCCC3)C2)CC1 (stereo not drawn),11.2 µM (active),
CC/C(=N\OC(=O)c1ccc(OC(C)C)cc1)c1ccc(C)cc1,11.2 µM (active),
C=CCC1(O)C(=O)N2C(=C1C(=O)OCC)c1ccc3ccccc3c1CC2(C)C (stereo not drawn),10 µM (active),
CN1CCN(C(=O)CCN2C(=O)/C(=C/c3cccc(Br)c3)SC2=S)CC1,3.98 µM (active),
O=C(c1ccc(CS(=O)c2ccccc2Cl)o1)N1CCN(c2ccccn2)CC1 (stereo not drawn),1.41 µM (active),
CCCc1cc(=O)n2nc(N3CCC(C(=O)NCc4ccc(C)o4)CC3)sc2n1,8.91 µM (active),

Structure (SMILES),Potency,"activity change, negative = inhibition [%]"
Cc1occc1C(=O)NC1CCCN(Cc2ccc(CC(C)C)cc2)C1 (stereo not drawn),12.6 µM (active),
CCS(=O)(=O)N1Cc2ccccc2CC1C(=O)Nc1cccc(OC)c1 (stereo not drawn),,11
O=C(C[n+]1cccc(CNC(=O)c2ccc(OC(F)F)cc2)c1)Nc1ccc(SC(F)F)cc1,1 µM (active),
C#CCn1c(S(=O)(=O)Cc2ccc(F)cc2)nc(-c2ccccc2)c1-c1ccccc1,12.6 µM (active),
Cc1nnnn1/C(=C\c1ccccc1)C(=O)OCC(=O)N1CC2(C)CC1CC(C)(C)C2 (stereo not drawn),10 µM (active),
CCc1ccc(NC2=CC(=O)C(=O)c3ccccc32)cc1,0.447 µM (active),
O=C(c1ccc([N+](=O)[O-])cc1)n1nc(-c2ccccc2)nc1NCc1ccc(F)cc1,10 µM (active),
COc1ccc(NC(=O)Cc2coc3cc(C)c(C(C)C)cc23)cc1S(=O)(=O)N1CCOCC1,7.94 µM (active),
O=C1c2cc(F)ccc2-n2c1nc1ccccc1c2=O,0.158 µM (active),
O=C(NCC1CCCO1)c1ccc(Cn2c(=S)[nH]c3ccccc3c2=O)cc1 (stereo not drawn),14.1 µM (active),
CCCCCCn1ccc(=N)cc1,3.55 µM (active),
CCN(CC)c1ccc(/C=N/Nc2nc3ccccc3[nH]2)cc1,2.51 µM (active),
CCOC(=O)C1=C(NC(=S)NC(=O)c2ccccc2)c2ccccc2CC1(C)CC (stereo not drawn),11.2 µM (active),
Cc1cc[n+]2cc(-c3cccc([N+](=O)[O-])c3)c(-c3cccc([N+](=O)[O-])c3)cc2c1,0.112 µM (active),
COc1ccc(N2CCc3c(C)nc4c(OC)cc(OC)cc4c32)c(OC)c1,5.01 µM (active),
CCC(=O)c1ccc(OCC(=O)NCC2(N3CCCCC3)CCCCC2)cc1,14.1 µM (active),
Cc1nc(-c2ccc(S(=O)(=O)N3CCCN(CCc4ccccc4)CC3)s2)cs1,3.55 µM (active),
O=C(Nc1ccc(C2=NCCN2)cc1)c1ccc(C(=O)Nc2ccc(C3=NCCN3)cc2)c(Cl)c1,0.0708 µM (active),
CCCCN1/C(=C/c2cccc[n+]2C)Sc2cc(NC(C)=O)ccc21,1.58 µM (active),
COc1ccc(OC)c(CCNC(=O)CCn2nc(C)c3c(C)n(-c4ccccc4)nc3c2=O)c1,5.62 µM (active),

Structure (SMILES),Potency,"activity change, negative = inhibition [%]"
N#CC1=C(N)Oc2n[nH]c(-c3cccnc3)c2C1c1ccc([N+](=O)[O-])o1 (stereo not drawn),15.8 µM (active),
COc1cc2c(cc1OC)CN(C(=O)c1cc(C3CC3)nn1-c1ccccc1)CC2,12.6 µM (active),
O=C(NCCN1CCN(c2ccc([N+](=O)[O-])cc2)CC1)NCc1ccccc1,12.6 µM (active),
COc1ccc(NC(=O)N2CCCc3cc(C)ccc32)c(OC)c1,12.6 µM (active),
CCCCCCn1c(=O)[nH]c2nc3cc(N)ccc3nc2c1=O,14.1 µM (active),
CC1CN(C(=O)N2c3ccccc3Sc3ccccc32)CC(C)O1 (stereo not drawn),10 µM (active),
O=C(C1CC1)N1CCc2cc(Br)cc(S(=O)(=O)NCc3ccco3)c21,11.2 µM (active),
CCOc1ccc2c(c1)OC(c1ccccc1)(C(F)(F)F)NC2=O (stereo not drawn),1.41 µM (active),
CCOC(=O)c1cc(-c2ccccc2)sc1NC(=O)C(C)OC(=O)c1cccnc1Cl (stereo not drawn),6.31 µM (active),
O=C(Nc1ccc(N2CCN(C(=O)c3ccco3)CC2)cc1)c1ccc(F)cc1,3.98 µM (active),
CC1CCN(CCc2nc3cc(NS(=O)(=O)c4ccc(F)cc4)ccc3n2C)CC1,12.6 µM (active),
COc1ccc(Nc2cccc(Cl)c2)c(C(=O)O)c1,,-20.8
CN(C)S(=O)(=O)c1cc(NC(=O)C2=COCCO2)ccc1Cl,10 µM (active),
Nc1nc(CCl)nc(N(c2ccccc2)c2ccccc2)n1,1.41 µM (active),
COc1cc(/C=C/C(=O)NC(=O)c2ccccc2O)ccc1OC(C)=O,8.91 µM (active),
COc1ccccc1Nc1nnc(SCC(=O)N2CCCC2)s1,2.51 µM (active),
Cn1nc(CC(=O)Nc2ncc(Br)s2)c2ccccc2c1=O,7.94 µM (active),
CCN(CC)S(=O)(=O)c1cc(NC(=O)C(C)OC(=O)c2[nH]c(C)c(C(C)=O)c2C)ccc1C (stereo not drawn),1.78 µM (active),
